In PubChem BioAssay AID1159580 (chemical genetic matrix, 2015) one finds normalized growth data, which are given here for three compounds.

Each structure is given as a SMILES string. Among all 5,500 compounds or so, about 2,000 (36%) were called active. Another 18% or so got no clear call; they are omitted. The list shows a part of the results. A number with no mark means an inactive call. Rule as the data show it: active = normalized growth mostly below about 0.91 (no sharp cut-off); inconclusive = no clear call, values can overlap the other calls; inactive = mostly above about 0.92.

This test is described as follows: chemical genetic growth profiling, strain panel (AID 1159580).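 Also: tested at 20 µM; growth read once vehicle control cultures reached saturation at 30 °C; 1 = growth at the plate median or of vehicle wells.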 Conditions: growth OD.
[1] abbreviates: S. cerevisiae deletion strains, locus YHR030C, strain SLT2, stronger effect = lower value.
Where [2] appears, read: S. cerevisiae deletion strains, locus YAL013W, strain DEP1, stronger effect = lower value.
[3] abbreviates: S. cerevisiae deletion strains, locus YBR229C, strain ROT2, stronger effect = lower value.
Setting [4] is: S. cerevisiae deletion strains, locus YDL101C, strain DUN1, stronger effect = lower value.
The mark [5] stands for this setting: S. cerevisiae deletion strains, locus YDR150W, strain NUM1, stronger effect = lower value.
Setting [6] is: S. cerevisiae deletion strains, locus YEL061C, strain CIN8, stronger effect = lower value.
Where [7] appears, read: S. cerevisiae deletion strains, locus YGR078C, strain PAC10, stronger effect = lower value.
Setting [8] is: S. cerevisiae deletion strains, locus YHR087W, strain rtc3, stronger effect = lower value.
The mark [9] stands for this setting: S. cerevisiae deletion strains, locus YJR043C, strain POL32, stronger effect = lower value.
The mark [10] stands for this setting: S. cerevisiae deletion strains, locus YJR075W, strain HOC1, stronger effect = lower value.
[11] abbreviates: S. cerevisiae deletion strains, locus YLR039C, strain RIC1, stronger effect = lower value.
The mark [12] stands for this setting: S. cerevisiae deletion strains, locus YLR058C, strain SHM2 (second series), stronger effect = lower value.
The mark [13] stands for this setting: S. cerevisiae deletion strains, locus YLR085C, strain ARP6, stronger effect = lower value.
Where [14] appears, read: S. cerevisiae deletion strains, locus YLR262C, strain YPT6, stronger effect = lower value.
The mark [15] stands for this setting: S. cerevisiae deletion strains, locus YML094W, strain GIM5, stronger effect = lower value.
The mark [16] stands for this setting: S. cerevisiae deletion strains, locus YMR219W, strain ESC1, stronger effect = lower value.
Setting [17] is: S. cerevisiae deletion strains, locus YNL153C, strain GIM3, stronger effect = lower value.
[18] abbreviates: S. cerevisiae deletion strains, locus YNL298W, strain CLA4 (second series), stronger effect = lower value.
Setting [19] is: S. cerevisiae deletion strains, locus YNL322C, strain KRE1, stronger effect = lower value.
The mark [20] stands for this setting: S. cerevisiae deletion strains, locus YNR030W, strain Alg12, stronger effect = lower value.
Where [21] appears, read: S. cerevisiae deletion strains, locus YPL055C, strain LGE1, stronger effect = lower value.
Setting [22] is: S. cerevisiae deletion strains, locus YPL241C, strain CIN2, stronger effect = lower value.
Setting [23] is: S. cerevisiae deletion strains, locus YPR135W, strain CTF4, stronger effect = lower value.

As to `C[C@]12CCc3occc3C1CC[C@@]13C[C@@H](CCC12)[C@@](O)(CO)C3` (stereo partly specified), the normalized growth is 0.934 under setting [1]; 0.961 (S. cerevisiae deletion strains, locus YHR079C, strain IRE1, stronger effect = lower value); 0.948 (S. cerevisiae deletion strains, locus YJL095W, strain BCK1, stronger effect = lower value); 0.909 (S. cerevisiae deletion strains, locus YJR066W, strain TOR1, stronger effect = lower value); 0.873 (S. cerevisiae deletion strains, locus YLR113W, strain HOG1, stronger effect = lower value); 0.91 (S. cerevisiae deletion strains, locus YNL183C, strain NPR1, stronger effect = lower value). The normalized growth (S. cerevisiae deletion strains, locus YOR231W, strain MKK1, stronger effect = lower value) is 0.911 and the normalized growth (S. cerevisiae deletion strains, locus YPL256C, strain CLN2, stronger effect = lower value) is 0.924.
As to `Nc1ccc(Sc2cc(Cl)ccc2Cl)nc1`, the normalized growth under setting [2] is 0.947; the normalized growth under setting [3] is 0.906 (active); the normalized growth (S. cerevisiae deletion strains, locus YCL061C, strain MRC1, stronger effect = lower value) was 0.958; the normalized growth under setting [4] is 0.963; the normalized growth under setting [5] was 0.843; the normalized growth under setting [6] was 0.916. Besides, the normalized growth under setting [7] was 0.911 (active); the normalized growth under setting [1] is 0.341 (active); the normalized growth under setting [8] was 0.898 (active); the normalized growth (S. cerevisiae deletion strains, locus YJL187C, strain SWE1, stronger effect = lower value) was 0.928 (active); the normalized growth under setting [9] is 0.932; the normalized growth under setting [10] was 0.827 (active). Besides, the normalized growth by setting is: (S. cerevisiae deletion strains, locus YKL190W, strain CNB1, stronger effect = lower value) 0.762 (active); under setting [11], 0.398 (active); under setting [12], 0.929 (active); under setting [13], 0.383 (active); under setting [14], 0.348 (active); under setting [15], 0.828 (active). The normalized growth under setting [16] is 0.958; the normalized growth (S. cerevisiae deletion strains, locus YMR307W, strain GAS1, stronger effect = lower value) was 0.454 (active); the normalized growth under setting [17] is 0.934; the normalized growth under setting [18] was 0.781 (active); the normalized growth under setting [19] is 0.97; the normalized growth under setting [20] was 0.785 (active). For the same compound, the normalized growth was 0.594 (active) (S. cerevisiae deletion strains, locus YOL006C, strain TOP1, stronger effect = lower value); 0.99 under setting [21]; 0.737 (active) under setting [22]; 0.497 (active) under setting [23].
Consider `Cc1noc(C)c1C(=O)N1CCOCC1`, for which the normalized growth was 1 under setting [2]; 0.998 under setting [3]; 1 under setting [4]; 0.971 under setting [5]; 1.01 under setting [6]; 1 under setting [7]. Further, the normalized growth is 1.07 under setting [1]; 1 under setting [8]; 1 under setting [9]; 1 under setting [10]; 1.03 under setting [11]; 1 under setting [12]. Besides, the normalized growth is, setting by setting: under setting [13], 1.04; under setting [14], 1.01; under setting [15], 1.02; under setting [16], 0.993; (S. cerevisiae deletion strains, locus YMR263W, strain SAP30, stronger effect = lower value) 0.982; under setting [17], 0.996. Besides, the normalized growth is, setting by setting: under setting [18], 1.02; under setting [19], 0.995; under setting [20], 1.02; under setting [21], 1; under setting [22], 1.06; under setting [23], 1.02. For the same compound, under “S. cerevisiae strains, strain wild type, stronger effect = lower value”, the normalized growth is 1.01.
